# High-throughput results deposited in PubChem BioAssay by National Center for Advancing Translational Sciences (NCATS).
# This is a sample that favours compounds with a hit; in the whole collection about 0.45% have one here.
# USP1-UAF1 inh = USP1/UAF1 (human) deubiquitinase inhibition; recombinant USP1/UAF1, Ub-Rhodamine cleavage fluorescence; Potency, µM (series often up to 57.1 µM), for the others: at the top dose activity change, negative = inhibition, actives largely listed as inhibitors; 0.23% of 390,000 active; also: % is scaled to controls: 0 for no effect and ±100 for the full control effect; nearly all actives have a fitted effect of over 60% in size
# Target sequence (O94782 whole entry, looked up): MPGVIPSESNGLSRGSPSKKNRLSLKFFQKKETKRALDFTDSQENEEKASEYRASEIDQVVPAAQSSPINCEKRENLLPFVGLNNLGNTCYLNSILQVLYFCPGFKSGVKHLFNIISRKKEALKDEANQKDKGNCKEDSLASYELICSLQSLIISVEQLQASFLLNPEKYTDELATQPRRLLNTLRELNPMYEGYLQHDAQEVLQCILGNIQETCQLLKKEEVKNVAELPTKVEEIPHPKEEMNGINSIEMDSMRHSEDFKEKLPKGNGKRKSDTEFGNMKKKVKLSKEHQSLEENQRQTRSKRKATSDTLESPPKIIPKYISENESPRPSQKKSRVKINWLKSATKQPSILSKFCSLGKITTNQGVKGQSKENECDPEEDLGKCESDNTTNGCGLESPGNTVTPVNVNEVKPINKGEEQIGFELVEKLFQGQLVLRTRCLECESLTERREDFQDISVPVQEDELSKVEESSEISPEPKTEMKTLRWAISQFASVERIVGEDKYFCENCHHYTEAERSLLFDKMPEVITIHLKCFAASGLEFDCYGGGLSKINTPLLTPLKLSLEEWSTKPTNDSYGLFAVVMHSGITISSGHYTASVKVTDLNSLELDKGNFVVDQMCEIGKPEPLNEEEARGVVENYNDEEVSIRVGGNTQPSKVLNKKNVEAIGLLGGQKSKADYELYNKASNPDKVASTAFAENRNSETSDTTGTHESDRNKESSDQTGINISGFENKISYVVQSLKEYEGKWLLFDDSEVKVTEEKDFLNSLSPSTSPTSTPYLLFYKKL
#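 USP1/UAF1 complex at 1 nM was preincubated with compound for 15 min at room temperature, then Ub-Rho substrate (150nM final) was added. Fluorescence (480/540 nm) was read kinetically, 6 reads every 60 seconds.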
# EPAC1 agonist = activates human EPAC1 exchange factor. 0.073% of 360,000 active. AID 720707. EPAC1 agonist qHTS, biochemical assay; response scale: 100% = response to 6.5 mM cAMP. Potency, µM (titrated, usually from 154 µM), for inactives: at the top dose activation, usual class: activators. O95398; also: nearly all actives have a fitted effect of over 60% in size
#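 Nucleotide exchange assay: 100 nM EPAC1 with 250 nM Rap1B loaded with BODIPY-GDP and 50 uM GDP, room temperature. Fluorescence (480/540 nm) read every 5 min for 30 min; signal change normalized to 6.5 mM cAMP as full agonist.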
# EPAC2 antag = EPAC2 (human) antagonism. EPAC2 GEF exchange of Rap1B-BODIPY-GDP, fluorescence. AID 720708. Q8WZA2. 0.18% of 360,000 active. Potency, µM (doses to about 114 µM), for the others: at the highest dose activity, negative = inhibition, usual class: inhibitors; also: % is scaled to controls: 0 for no effect and ±100 for the full control effect; nearly all actives have a fitted effect of over 45% in size
# EPAC1 antag = antagonists of human EPAC1; O95398; EPAC1 GEF assay, Rap1b-BODIPY-GDP exchange fluorescence; Potency, µM (titrated, usually from 115 µM), for the others: at the top dose activity change, negative = inhibition, hits mostly inhibitors; 0.14% of 360,000 active;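 also: plate controls were vehicle for no effect and positive control for full effect; nearly all actives have a fitted effect of over 50% in size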
# EPAC2 agonist = agonists of human EPAC2 (RAPGEF4); 0.079% of 360,000 active; EPAC2 activation, biochemical qHTS; response scale: 100% = 6.5 mM cAMP response; AID 720711; Potency, µM (titrated, usually from 154 µM), without a hit: at the top dose activation, most hits filed as activators; also: nearly all actives have a fitted effect of over 50% in size
#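 Fluorescence exchange assay: 100 nM EPAC2 with 250 nM RAP1B-BODIPY-GDP and 50 uM GDP; compounds tested as a concentration-titration series (qHTS). Loss of Rap1-bound BODIPY-GDP fluorescence read at 480/540 nm; data normalized to 6.5 mM cAMP.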
# USP2a inh = inhibitors of human ubiquitin-specific protease USP2a; O75604; USP2 core, Ub-CHOP2 coupled fluorogenic reporter, 485/531; Potency, µM (titrated, usually from 38.3 µM), inactives show at the highest dose activity change, negative = inhibition, usual class: inhibitors; 0.01% of 330,000 active;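 also: plate controls were DMSO wells for no effect and full inhibition by NEM control for full effect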
#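 USP2 core (10nM final) preincubated 30min RT with compound in 20mM Tris-HCl pH 8.0, 2mM CaCl2, 2mM beta-mercaptoethanol, 0.05% CHAPS; 25nM Ub-CHOP2 plus 25nM reporter substrate added, fluorescence (Ex485/Em531) read after 60min.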
# Starred values were filed as active, the others as inactive; i = inactive; ? = inconclusive; . = no result given. Calls follow the shape of the dose curve; as a rule, active = well fitted curve in the direction sought with a large enough effect; inconclusive = small, poorly fitted or top-dose-only effect, or another doubt; inactive = no such curve, though single readings can be large; an effect the other way counts as inactive or inconclusive. Potency is read from the fitted curve at half-maximal effect.
SMILES,USP1-UAF1 inh,EPAC1 agonist,EPAC2 antag,EPAC1 antag,EPAC2 agonist,USP2a inh
CC(=O)NC(c1ccccc1)c1c(O)ccc2ccccc12 (stereo not drawn),-20%,4%,40µM*,-4%,1%,0%
CC(C)(C)c1ccc(OCCC(=O)OCC(=O)Nc2ccc(N3CCOCC3)cc2)cc1,-22%,71µM*,-2%,-17%,-15%,2%
N#Cc1c(C(F)(F)F)cc(-c2cccs2)nc1SCC(=O)Nc1ccccc1F,-3%,.,.,.,.,.
O=C1C=C(c2ccccc2)C(c2ccccc2)C1 (stereo not drawn),-8%,14%,35µM*,-2%,5%,.
Cc1ccc(C)c(CN2C(=O)c3ccccc3S(=O)(=O)c3ccc(C(=O)N4CCCCC4)cc32)c1,5%,.,.,.,.,.
CC1=C(C(=O)N(C(C)C)C(C)C)CC(CC(=O)NCc2cccs2)C(=O)N1Cc1ccccc1 (stereo not drawn),?,15%,2%,11%,11%,.
Cc1ccc(Cl)cc1NS(=O)(=O)c1ccc(N2CCCCS2(=O)=O)cc1,-24%,.,.,.,.,.
CCOc1cc(/C=N/NC(=O)c2ccc(-c3csc(Nc4ccc(C)cc4)n3)cc2)ccc1OCC(=O)O,-6%,?,-22%,40µM*,19%,-1%
Oc1c(Br)cc(/C=N/n2c(-c3ccccc3)n[nH]c2=S)c(O)c1Br,-23%,1%,0%,-14%,6%,0%
CCCN1C(=O)c2ccccc2NC1c1ccc(OC)c(CSc2ccccn2)c1 (stereo not drawn),-5%,-7%,14µM*,?,2%,1%
Cc1cc(C)c2nc(NNC(=O)c3ccc(S(=O)(=O)N4CCc5ccccc5C4)cc3)sc2c1,-14%,-32%,4%,1%,-6%,0%
CCOCCc1nn2c(=O)cc(COC(=O)c3ccccc3Br)nc2s1,4%,.,.,.,.,.
CCOC(=O)c1nc2sc3c(c2c(=O)[nH]1)CCCC3,-7%,-2%,4%,7%,-3%,-1%
O=c1cc(-c2ccc(O)cc2)oc2c(O)c(O)c(O)c(O)c12,10µM*,-6%,-14%,6.3µM*,4%,-1%
O=C1NC(=O)C(=C2CCOC2=O)N1,-22%,5%,-6%,2%,2%,.
CN(CC(=O)Nc1cccc(F)c1)C(=O)C1CCC(C(=O)N(C)CC(=O)Nc2cccc(F)c2)CC1 (stereo not drawn),-9%,0%,0%,4%,0%,.
O=c1oc2cc(O)ccc2cc1-c1nc2ccccc2o1,.,63µM*,8%,86%,?,.
N=C1/C(=C\c2coc3ccc(O)cc3c2=O)C(=O)N=C2SC=CN12,28µM*,89µM*,236%,116%,63µM*,?
O=C(c1ccccc1)c1ccc2ccccc2c1,-9%,12%,?,6%,18%,.
COc1ccc(-c2cn3nc(SCC(=O)Nc4ccc(C)c(Cl)c4)ccc3n2)cc1,-14%,.,.,.,.,.
CCOc1ccc(CCNC(=O)c2oc(=O)c3ccccc3c2-c2ccc(C)cc2)cc1OCC,-25%,.,.,.,.,.
CC(C)CC1C(=O)N(Cc2cn(CCC3OCCCO3)nn2)CCS(=O)(=O)N1Cc1ccc(-c2ccc(Cl)cc2)cc1 (stereo not drawn),-24%,-6%,?,0%,-1%,.
CN(C)c1cc(Cl)c2nonc2c1N,32µM*,10%,-1%,50µM*,2%,0%
CS(=O)(=O)N1N=C(c2ccco2)CC1c1ccc(Cl)cc1Cl (stereo not drawn),-14%,4%,10µM*,-5%,6%,1%
Cc1nnc(Sc2cc(NCCCO)c([N+](=O)[O-])c3nonc23)s1,14µM*,3%,18%,40µM*,14%,9%
SMILES,USP1-UAF1 inh,EPAC1 agonist,EPAC2 antag,EPAC1 antag,EPAC2 agonist,USP2a inh
O=C(NN=Cc1c(O)ccc2ccccc12)c1ccc2c(c1)OCO2,-3%,5%,-4%,-14%,7%,3%
O=[N+]([O-])/C=C/c1cn(Cc2ccc(Cl)cc2)c2ccccc12,?,?,22%,-12%,100µM*,1%
O=C1c2cccc3c(O)ccc(c23)C(=O)N1c1ccc(Cl)cc1,28µM*,100µM*,220%,252%,112µM*,?
O=C1c2cccc3c(O)ccc(c23)C(=O)N1Cc1ccco1,28µM*,56µM*,325%,19%,100µM*,?
O=C(O)COc1ccc(/C=N/NC(=O)c2ccc(-c3csc(Nc4ccc(Cl)cc4)n3)cc2)cc1,?,12%,?,7.9µM*,-5%,3%
O=C(Nc1ccc(N2CCOCC2)cc1)c1ccc2nc(-c3ccco3)c(-c3ccco3)nc2c1,-4%,-6%,17%,1%,3%,-2%
CCOCCCn1c(SCC(=O)Nc2ccccc2Cl)nc2c(oc3ccccc32)c1=O,-23%,.,.,.,.,.
N#C/C(=C\c1ccc(C(=O)O)cc1)c1nc2sc3c(c2c(=O)[nH]1)CCCC3,?,32µM*,158%,206%,56µM*,27%
CC1(Cc2ccccc2OC(F)(F)F)C(=O)Nc2ccc(OC(F)(F)F)cc21 (stereo not drawn),.,-28%,?,?,-10%,.
OCCOCCN1CCN(C2=Nc3ccccc3Sc3ccccc32)CC1,14%,4%,2%,-9%,3%,-1%
Cc1nc(Nc2cnc(/C=C/c3cc(C(=O)Nc4cccc(C(F)(F)F)c4)ccc3C)cn2)cc(N2CCNCC2)n1,?,8%,50µM*,-22%,?,-3%
Cc1ccc(N=C2NC(=O)/C(=C/C=C/c3ccco3)S2)cc1,-18%,-12%,20%,56µM*,-3%,?
Cc1ccc(S(=O)(=O)Nc2ccc(Br)cc2C(NCC(=O)O)c2ccccc2)cc1 (stereo not drawn),-8%,-20%,-16%,?,-20%,-12%
CC(=O)NC(c1ccc(Cl)cc1Cl)c1ccc2cccnc2c1O (stereo not drawn),-1%,-10%,20µM*,?,4%,1%
O=[N+]([O-])c1cc(-c2ccccc2)cc([N+](=O)[O-])c1O,?,1%,56µM*,?,0%,.
CCCN(CCC)c1nn2c(=O)c(C(=O)NCc3cc(Br)ccc3OC)cnc2s1,-18%,.,.,.,.,.
Cc1cc(-c2ccc(N=Nc3c(S(=O)(=O)O)cc4cc(S(=O)(=O)O)cc(N)c4c3O)c(C)c2)ccc1N=Nc1c(S(=O)(=O)O)cc2cc(S(=O)(=O)O)cc(N)c2c1O,.,.,.,.,.,10µM*
CN1c2ccccc2C(C)(C)C12C=Nc1c(cc(N3CCOCC3)c3ccccc13)O2 (stereo not drawn),?,10%,-25%,89µM*,4%,-1%
CC1=Nc2ccccc2/C1=C/c1c(N)n2c(S(=O)(=O)C(C)C)nsc2nc1=O,?,-3%,-25%,-27%,-6%,0%
COc1c(C)cccc1C(=O)Nc1cccc2ccc(C)nc12,-21%,.,.,.,.,.
Cc1c(C(=O)Nc2ccc(F)cc2F)nnn1-c1ccccc1Br,-16%,.,.,.,.,.
